According to the supplement of paper PMC6555819:

Legend:
Test in all cases: PBM binding z-score (relative to random genomic background probes); higher = stronger binding; sequences stand for … in GC…GCGATTGACAGCGTAGAATGAAGG
[1] = tested on: FXR:RXRa (NR concentration 270 nM, RXRa partner concentration 90 nM)
Outline: (§1)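 Custom Agilent 4×180K protein-binding microarrays carried double-stranded probes. Their 34-nt variable regions held direct-repeat seeds, single-nucleotide variants, half-site ablations and random human genomic background sequences. Arrays were incubated 1 h with ligand-free nuclear receptor dimers in PBS pH 7.4, 2% milk, 0.02% Triton X-100, 1 mM DTT, 0.2 mg/mL BSA and 0.4 mg/ml salmon testes DNA. Antibodies against each partner (one per run) detected binding, and scanned fluorescence was regression-normalized. Binding z-scores use random background probes as reference.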

[2] = tested on: LXRa:RXRa (NR concentration 270 nM, RXRa partner concentration 90 nM)
Outline: as §1

[3] = tested on: LXRa homodimer (NR concentration 270 nM)
Outline: as §1

[4] = tested on: LXRb:RXRa (NR concentration 270 nM, RXRa partner concentration 90 nM)
Outline: as §1

[5] = tested on: LXRb homodimer (NR concentration 270 nM)
Outline: as §1

[6] = tested on: PPARa:RXRa (NR concentration 270 nM, RXRa partner concentration 90 nM)
Outline: as §1

[7] = tested on: PPARg:RXRa (NR concentration 180 nM, RXRa partner concentration 90 nM)
Outline: as §1

[8] = tested on: PPARg:RXRa 270nM:90nM, anti-RXR (NR concentration 270 nM, RXRa partner concentration 90 nM)
Outline: as §1

[9] = tested on: PPARg:RXRa 30nM:10nM, anti-RXR (NR concentration 30 nM, RXRa partner concentration 10 nM)
Outline: as §1

[10] = tested on: PPARg:RXRa 90nM:30nM, anti-RXR (NR concentration 90 nM, RXRa partner concentration 30 nM)
Outline: as §1

Sequence	PBM binding z-score [1]	PBM binding z-score [2]	PBM binding z-score [3]	PBM binding z-score [4]	PBM binding z-score [5]	PBM binding z-score [6]	PBM binding z-score [7]	PBM binding z-score [8]	PBM binding z-score [9]	PBM binding z-score [10]
ACTAGTTGGTCAGCTGAGGTCAAACACAATTCGG	3.81	4.24	4.08	4.26	1	4.22	1.65	2.34	0.396	1.55
AGTCAAAGTTCATCTAGGTAACCTAAGATATGCT	6.25	6.2	6.02	4.02	2	4.99	6.33	6.35	3.52	5.54
TCTAGTTGGTCACGGAGGTCACCCACGACGGGTA	3.16	3.23	2.36	2.91	0.635	3.67	3.23	4.07	3.3	3.64
GCTGCTAGGTCTGGTTGGTCAGCTAACGGGTACG	-0.623	-0.65	-0.365	-0.912	-0.475	-0.774	-0.79	-0.447	-1.15	-0.815
ATATGTAGCTTATCGGGTCATTCAGTTTGCGCAT	2.02	2.21	1.13	2.2	1.08	2.5	0.837	0.994	0.318	0.857
AGAACGAGGGCAATGAGTTGATGGCACGGGTGGC	0.145	0.254	-0.585	-0.493	-0.436	1.25	1.29	0.598	-0.239	0.238
TCTCGGAGGACAGGAAAGGTCAGAGCTCGACATC	2.63	3.06	1.44	2.83	-0.216	3.23	0.566	2.15	2.51	1.96
AATACAGGGTCATCGTAGACCAGAGTACGCACAG	7.48	5.86	2.19	4.4	1.2	5.84	6.79	6.17	2.73	4.84
TGTCAAAGTTCGAAGGTAACGTAAGTATCCACAC	1.54	1.56	0.166	1.27	-0.175	2.58	4.57	5	2.28	4.19
CCTACTGGGCAAAAGGTCATTGATTCCAATGCTC	4.38	5.09	3.89	4.36	0.466	5.57	10.4	9.29	9.17	9.67
TCTTGTAGATCAAGGGTTAAGAAAGCCGAAGCCT	0.439	0.813	-0.616	0.958	-0.606	3.12	5.36	6.4	5.41	7.18
CCTCGGAGGACAACAGGAGATCAGAGCTGCCAGA	-0.269	-0.36	-0.193	-0.853	-1.12	-0.626	0.424	-0.794	-0.377	-0.822
TAGCCCAGGTCATTCAGGGGCCAGTATAGAAAGC	5.03	4.14	0.808	2.98	0.952	3.9	2.2	2.46	0.688	1.57
ACTATTAGCTGAGACGAGGGCAACCGATAGGTTG	0.185	-0.00873	0.0861	0.0453	0.238	0.0501	0.663	0.238	-0.205	0.302
TCTAGTTGGTCACGGAGGTCACAGACGACGGGTA	3.38	3.46	1.88	3.32	0.321	4.34	3.91	4.32	3.41	3.8
CGAACTATGTCAGAACAGGACAGTGAAGGATGAT	0.0056	-0.347	-0.162	-0.473	0.636	0.0465	0.811	0.229	0.135	-0.000779
CCTTACCGGTCACTCCAGGTTATAGCATCGGAGT	2.6	6.15	4.71	2.67	1.65	1.3	0.603	0.901	0.0814	0.653
CCTACTGAGCCAAAAAGGTCATTGATGCCGATAA	3.37	4.28	3.65	4.29	1.17	4.37	1.31	2.81	0.896	1.99
CAAACTAGGCCACGAAAGGTCAAAGTCGAATGAC	5.14	6.19	5.85	5.69	1.75	6.2	7.45	6.7	4.3	6.62
ATCGAAAGGTCGTGAGTTGAGTATACAGAAAGGC	4.98	3.53	0.0498	2.99	0.743	4.84	3.55	3.9	1.82	2.85
GGAACAAGGGCAAGTTGATAGCAGAGTTTGATGG	0.62	0.417	0.0737	0.264	-0.0748	0.929	1.04	0.726	0.251	0.632
AGTACGAGGGCACGCTGAGTTGATAGCAGAGTAG	0.909	0.941	-0.408	0.078	-0.497	1.63	1.26	0.976	-0.181	0.652
TCAGACATGTGAAGGTAACTCAGGTACGCAGTCG	0.329	1.23	-0.167	0.691	-0.43	0.662	0.745	1.37	3.48	2.63
GGAACGAGGGGAAAGTTGATAGCATCTGTCGACG	-0.0769	-0.0261	-0.204	0.087	0.0705	2.88	4.27	6.01	3.53	6.53
